This note sets out measurements from PubChem BioAssay (EPA / NIEHS).

What all share (conditions): mRNA level, 48 h; actives raise or lower the signal
Read-out in assay [1]: ABC Transporter (ABCC2), ABCC2 (gene 1244)
Nature of the assay: LTEA_HepaRG_ABCC2: Life Technologies and Expression Analysis (LTEA) Assay for ABC Transporter (ABCC2) using HepaRG (AID 2283464). A digest of the protocol: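 qRT-PCR (TaqMan, Fluidigm array) read-out of ABCC2 mRNA, normalized to three housekeeping genes. Differentiated HepaRG cells were treated 48 h in serum-free induction medium with 8-point half-log series from 100 uM in 0.5% DMSO; curves fitted bidirectionally relative to DMSO.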

Read-out in assay [2]: Broad substrate specificity ATP-binding cassette transporter ABCG2 (Homo sapiens) (UniProt Q9UNQ0)
Nature of the assay: LTEA_HepaRG_ABCG2: Life Technologies and Expression Analysis (LTEA) Assay for ABC Transporter (ABCG2) using HepaRG (AID 2283465). A digest of the protocol:
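ABCG2 transcript was quantified by TaqMan qRT-PCR against three housekeeping genes in HepaRG cells. Cells were treated in duplicate for 48 h across an 8-point half-log series up to 100 uM, with 0.5% DMSO vehicle. Gain or loss versus DMSO was fit.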

Read-out in assay [3]: ATP-citrate lyase (ACLY), ACLY (gene 47)
The assay is described as follows: LTEA_HepaRG_ACLY: Life Technologies and Expression Analysis (LTEA) Assay for ATP-citrate lyase (ACLY) using HepaRG (AID 2283466). A digest of the protocol: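 ACLY mRNA quantified by qRT-PCR on Fluidigm arrays against three housekeeping genes, after 48 h chemical treatment of HepaRG cells (top concentration 100 uM, half-log steps, 0.5% DMSO vehicle). Up- or down-regulation fitted relative to DMSO.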

Read-out in assay [4]: Peroxisomal acyl-coenzyme A oxidase 1 (ACOX1) gene, ACOX1 (gene 51)
The assay is described as follows: LTEA_HepaRG_ACOX1: Life Technologies and Expression Analysis (LTEA) Assay for Peroxisomal acyl-coenzyme A oxidase 1 (ACOX1) gene using HepaRG (AID 2283467). Summed up: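 ACOX1 transcript levels were quantified by TaqMan qRT-PCR against three housekeeping genes after 48 h chemical exposure of differentiated human HepaRG cells. Exposure used eight half-log steps topping at 100 uM, 0.5% DMSO vehicle, in duplicate. Bidirectional curve fits were made relative to DMSO.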

Read-out in assay [5]: Alkaline Phosphatase, Placental (ALPP) gene, ALPP (gene 250)
Nature of the assay: LTEA_HepaRG_ALPP: Life Technologies and Expression Analysis (LTEA) Assay for Alkaline Phosphatase, Placental (ALPP) gene using HepaRG (AID 2283468). A digest of the protocol: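 qRT-PCR readout of ALPP mRNA (Fluidigm TaqMan), normalized to ACTB/GAPDH/POLR2A, after 48 h chemical exposure of HepaRG cells; 8-point half-log series, top 100 uM, 0.5% DMSO vehicle. Bidirectional curve fit versus DMSO baseline.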

Read-out in assay [6]: Bcl-2 (BAD) gene, BAD (gene 572)
The assay is described as follows: LTEA_HepaRG_BAD: Life Technologies and Expression Analysis (LTEA) Assay for Bcl-2 (BAD) gene using HepaRG (AID 2283469). A digest of the protocol: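 Read-out: qRT-PCR of BAD mRNA, normalized to three housekeeping genes. Human HepaRG cultures got 48 h chemical exposure in 0.5% DMSO, duplicate eight-point half-log series topping at 100 uM. Gain or loss of signal fitted versus DMSO vehicle.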

Read-out in assay [7]: Bcl-2 (BAX) gene, BAX (gene 581)
Nature of the assay: LTEA_HepaRG_BAX: Life Technologies and Expression Analysis (LTEA) Assay for Bcl-2 (BAX) gene using HepaRG (AID 2283470). Summed up:
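Cells were thawed, plated for 48 h, moved to serum-free induction medium and dosed for 48 h (highest concentration 100 uM, half-log steps, 0.5% DMSO). Total RNA was then analysed for BAX expression by qRT-PCR.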

Read-out in assay [8]: adenosine kinase (ADK) gene, ADK (gene 132)
Nature of the assay: LTEA_HepaRG_ADK: Life Technologies and Expression Analysis (LTEA) Assay for adenosine kinase (ADK) gene using HepaRG (AID 2283471). A digest of the protocol: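 Read-out is ADK transcript level measured by qRT-PCR and normalised to three housekeeping genes. Cells are human HepaRG, dosed for 48 h at up to 100 uM in 0.5% DMSO. Gain or loss of signal is fitted against DMSO controls.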

Read-out in assay [9]: Alpha-fetoprotein (AFP) gene, AFP (gene 174)
Nature of the assay: LTEA_HepaRG_AFP: Life Technologies and Expression Analysis (LTEA) Assay for Alpha-fetoprotein (AFP) gene using HepaRG (AID 2283472). A digest of the protocol: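 Chemicals were tested on differentiated HepaRG cells for 48 hours at eight concentrations up to 100 uM, with 0.5% DMSO as vehicle. AFP expression was then quantified by qRT-PCR and analyzed for gain or loss relative to DMSO.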

Read-out in assay [10]: BCL2L11 (gene 10018)
The assay is described as follows: LTEA_HepaRG_BCL2L11: Life Technologies and Expression Analysis (LTEA) Assay for Bcl-2 (BCL2L11) gene using HepaRG (AID 2283473). Summed up:
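HepaRG, 48 h exposure, 8-pt half-log series from 100 uM in 0.5% DMSO, duplicates; qRT-PCR (Fluidigm TaqMan) for BCL2L11, housekeeping-normalized; bidirectional curve fit relative to DMSO baseline.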

Read-out in assay [11]: Apolipoprotein A-V (APOA5) gene, APOA5 (gene 116519)
The assay is described as follows: LTEA_HepaRG_APOA5: Life Technologies and Expression Analysis (LTEA) Assay for Apolipoprotein A-V (APOA5) gene using HepaRG (AID 2283474). A digest of the protocol:
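HepaRG, 48 h chemical exposure in serum-free induction medium, 8-pt half-log series (top 100 uM), 0.5% DMSO vehicle, duplicates. Readout: APOA5 mRNA by qRT-PCR, housekeeping-normalized; bidirectional fit vs DMSO baseline.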

Read-out in assay [12]: Apoptosis regulator Bcl-2 (Homo sapiens) (UniProt P10415)
The assay is described as follows: LTEA_HepaRG_BCL2: Life Technologies and Expression Analysis (LTEA) Assay for Bcl-2 gene using HepaRG (AID 2283475). A digest of the protocol: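 Plated human HepaRG cells are exposed to test chemicals for 48 h across eight concentrations from 100 uM downward in half-log steps (0.5% DMSO). BCL2 expression is then measured by qRT-PCR with housekeeping normalisation and fitted bidirectionally against vehicle.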

Read-out in assay [13]: Caspase-3 (Homo sapiens) (UniProt P42574)
The assay is described as follows: LTEA_HepaRG_CASP3: Life Technologies and Expression Analysis (LTEA) Assay for cysteine-aspartic acid protease (CASP3) using HepaRG (AID 2283477). A digest of the protocol:
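HepaRG, 48 h exposure, 8 conc. (top 100 uM, half-log steps, duplicate), 0.5% DMSO vehicle; qRT-PCR of CASP3 transcript, housekeeping-normalised (ACTB/GAPDH/POLR2A); bidirectional curve fit vs DMSO baseline.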

Read-out in assay [14]: Cytochrome P450 (CYP24A1), CYP24A1 (gene 1591)
Nature of the assay: LTEA_HepaRG_CYP24A1: Life Technologies and Expression Analysis (LTEA) Assay for Cytochrome P450 (CYP24A1) using HepaRG (AID 2283478). Summed up: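 qRT-PCR read-out: CYP24A1 transcript levels normalized to three housekeeping genes, bidirectional curve fits against 0.5% DMSO baseline. Human HepaRG cells treated 48 h with chemicals at eight concentrations from 100 uM in half-log steps.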

Read-out in assay [15]: Cytochrome P450 (CYP1A2), CYP1A2 (gene 1544)
The assay is described as follows: LTEA_HepaRG_CYP1A2: Life Technologies and Expression Analysis (LTEA) Assay for Cytochrome P450 (CYP1A2) using HepaRG (AID 2283479). A digest of the protocol: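 HepaRG, 48 h exposure, top 100 uM, half-log 8-pt, 0.5% DMSO vehicle, duplicates. Readout: TaqMan qRT-PCR of CYP1A2 mRNA, housekeeping-normalized (ACTB/GAPDH/POLR2A). Gain/loss fit relative to DMSO baseline.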

Read-out in assay [16]: Cytochrome P450 (CYP2B6), CYP2B6 (gene 1555)
The assay is described as follows: LTEA_HepaRG_CYP2B6: Life Technologies and Expression Analysis (LTEA) Assay for Cytochrome P450 (CYP2B6) using HepaRG (AID 2283481). A digest of the protocol:
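Read-out is CYP2B6 mRNA by TaqMan qRT-PCR, normalized to three housekeeping genes and fitted bidirectionally against 0.5% DMSO baseline. Human HepaRG cells received test chemicals for 48 h, top concentration 100 uM, half-log dilutions.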

Read-out in assay [17]: Cytochrome P450 2C19 (Homo sapiens) (UniProt P33261)
Nature of the assay: LTEA_HepaRG_CYP2C19: Life Technologies and Expression Analysis (LTEA) Assay for CYP2C19 using HepaRG (AID 2283482). Summed up: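 HepaRG, 48 h chemical exposure, 8-pt half-log series from 100 uM in 0.5% DMSO, duplicates. Readout: CYP2C19 mRNA by TaqMan qRT-PCR, housekeeping-normalized. Bidirectional fit vs DMSO baseline; phenobarbital 1mM as induction control.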

Read-out in assay [18]: CYP2C8 (gene 1558)
Nature of the assay: LTEA_HepaRG_CYP2C8: Life Technologies and Expression Analysis (LTEA) Assay for CYP2C8 using HepaRG (AID 2283483). Summed up: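 CYP2C8 expression measured by TaqMan qRT-PCR and normalized to three housekeeping genes. HepaRG cultures were treated for 48 h with an eight-point half-log series topping at 100 uM, vehicle 0.5% DMSO, duplicates; fitted both directions against DMSO.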

Read-out in assay [19]: Bcl-2 (BID) gene, BID (gene 637)
Nature of the assay: LTEA_HepaRG_BID: Life Technologies and Expression Analysis (LTEA) Assay for Bcl-2 (BID) gene using HepaRG (AID 2283476). Summed up: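 Cells are plated, cultured 48 h, switched to serum-free induction medium, then dosed 48 h (100 uM top, half-log steps, 0.5% DMSO). RNA is isolated and BID expression read by qRT-PCR.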

Read-out in assay [20]: cysteine-aspartic acid protease (CASP8), CASP8 (gene 841)
Nature of the assay: LTEA_HepaRG_CASP8: Life Technologies and Expression Analysis (LTEA) Assay for cysteine-aspartic acid protease (CASP8) using HepaRG (AID 2283480). Summed up:
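CASP8 transcript measured by TaqMan qRT-PCR with ACTB/GAPDH/POLR2A normalization, after 48 h chemical exposure of HepaRG cells in serum-free induction medium. Eight concentrations, top 100 uM, half-log steps, 0.5% DMSO vehicle; fits in both directions versus DMSO.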

Several values for one entry are separate records, joined by “and”; a condition that tells them apart may be missing. Equal entries are not always repeated. The source holds several records for some structures; these can differ, active in one and inactive in another. Activity calls are given as the source filed them. Rule for the calls: active = hit-call score of the fitted dose curve at least 0.9, where 1 is the maximum; inactive = score below 0.9.

Cytochrome P450 2C19 (Homo sapiens), sequence (P33261 whole entry, looked up): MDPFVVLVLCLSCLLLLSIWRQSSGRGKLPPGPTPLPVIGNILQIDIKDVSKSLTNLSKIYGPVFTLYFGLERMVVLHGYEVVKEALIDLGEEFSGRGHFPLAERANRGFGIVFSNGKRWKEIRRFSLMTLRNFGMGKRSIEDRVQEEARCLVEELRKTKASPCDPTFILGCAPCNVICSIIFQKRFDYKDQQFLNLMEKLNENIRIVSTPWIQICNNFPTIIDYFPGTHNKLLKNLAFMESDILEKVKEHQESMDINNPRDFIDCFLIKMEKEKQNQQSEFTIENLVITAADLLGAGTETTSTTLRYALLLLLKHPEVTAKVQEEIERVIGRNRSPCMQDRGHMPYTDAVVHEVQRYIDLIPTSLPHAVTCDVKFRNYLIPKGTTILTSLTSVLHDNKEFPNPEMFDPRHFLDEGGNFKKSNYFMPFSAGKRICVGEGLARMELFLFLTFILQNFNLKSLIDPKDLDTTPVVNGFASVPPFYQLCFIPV
Apoptosis regulator Bcl-2 (Homo sapiens), sequence (P10415 whole entry, looked up): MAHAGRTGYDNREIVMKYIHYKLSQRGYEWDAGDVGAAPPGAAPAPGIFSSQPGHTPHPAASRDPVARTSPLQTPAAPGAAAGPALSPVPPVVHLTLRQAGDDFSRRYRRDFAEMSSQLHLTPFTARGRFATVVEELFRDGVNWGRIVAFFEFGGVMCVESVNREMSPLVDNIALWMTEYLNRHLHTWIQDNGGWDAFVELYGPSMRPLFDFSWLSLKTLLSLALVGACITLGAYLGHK
Broad substrate specificity ATP-binding cassette transporter ABCG2 (Homo sapiens), sequence (Q9UNQ0 whole entry, looked up): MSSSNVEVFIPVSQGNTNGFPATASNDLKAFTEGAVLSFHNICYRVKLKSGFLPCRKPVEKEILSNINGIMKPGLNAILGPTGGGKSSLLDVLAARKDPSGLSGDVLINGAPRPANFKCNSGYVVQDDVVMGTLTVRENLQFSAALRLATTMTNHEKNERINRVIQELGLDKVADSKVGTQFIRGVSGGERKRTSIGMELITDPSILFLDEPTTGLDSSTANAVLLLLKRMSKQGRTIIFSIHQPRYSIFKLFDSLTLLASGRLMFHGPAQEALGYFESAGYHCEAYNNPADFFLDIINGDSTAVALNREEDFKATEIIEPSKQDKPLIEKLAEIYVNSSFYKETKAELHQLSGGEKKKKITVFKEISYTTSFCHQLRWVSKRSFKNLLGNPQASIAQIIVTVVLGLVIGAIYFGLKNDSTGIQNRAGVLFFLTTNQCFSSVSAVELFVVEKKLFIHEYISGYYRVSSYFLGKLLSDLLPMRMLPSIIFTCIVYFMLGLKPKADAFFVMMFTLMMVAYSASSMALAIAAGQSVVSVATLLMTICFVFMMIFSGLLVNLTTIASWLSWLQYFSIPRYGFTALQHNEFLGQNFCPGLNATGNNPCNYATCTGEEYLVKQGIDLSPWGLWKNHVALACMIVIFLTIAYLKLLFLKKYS
Caspase-3 (Homo sapiens), sequence (P42574 whole entry, looked up): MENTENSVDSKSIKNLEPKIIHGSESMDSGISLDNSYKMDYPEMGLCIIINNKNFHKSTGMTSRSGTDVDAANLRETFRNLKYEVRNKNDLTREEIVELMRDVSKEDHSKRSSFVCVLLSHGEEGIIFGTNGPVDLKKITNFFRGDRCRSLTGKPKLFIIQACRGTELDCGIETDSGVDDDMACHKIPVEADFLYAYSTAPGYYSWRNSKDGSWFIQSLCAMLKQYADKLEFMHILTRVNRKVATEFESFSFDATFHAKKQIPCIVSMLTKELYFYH

One may read the AC50 as the concentration giving half of the maximal activity seen. Consider `CCCCCOC(=O)COc1cc(N2C(=O)C3=C(CCCC3)C2=O)c(F)cc1Cl`, for which the result in [1], in assay [2], in assay [3], in assay [4], in assay [5] and in [6] was inactive. In addition, the call in assay [7], in [8], in assay [9], in assay [10], in assay [11] and in [12] was inactive. Also, the compound was called inactive in assay [13], in assay [15], in assay [17] and in [18]. The AC50 in [14] is 0.00316 µM (active); in [16] it was 25.9 µM (active).

`CC(C)(c1ccc(O)cc1)c1ccc(O)cc1`: the compound was classed as inactive in [1], in [2], in assay [3], in assay [4], in assay [5] and in assay [6]. Moreover, the compound was classed as inactive in [7], in [8], in assay [9], in assay [10], in [11] and in assay [12]. Besides, the compound was called inactive in assay [13], in assay [14], in assay [17] and in [18]. For the same compound, the AC50 is 0.199 µM (active) in assay [4]; 50 µM (active) in [15]; 50 µM (active) and 31.1 µM (active) and 64.4 µM (active) in assay [16]; 37.1 µM (active) in assay [17].

Turning to `Oc1ccc(C(c2ccc(O)cc2)C(Cl)(Cl)Cl)cc1`, the AC50 is 75.4 µM (active) in assay [2]; 78.5 µM (active) in [3]; 85.5 µM (active) in assay [4]; 75.9 µM (active) in assay [8]; 79.7 µM (active) in assay [11]; 84.8 µM (active) in assay [19]. The AC50 in [13] was 86.2 µM (active); in assay [20] it was 88.4 µM (active); in assay [16], 81.1 µM (active); in assay [17] it was 78.4 µM (active); in assay [18], 93.2 µM (active). For the same compound, the call in assay [5], in assay [6], in assay [7], in [9], in assay [10] and in assay [12] was inactive. In addition, the compound was called inactive in [14] and in [15].
